# Active and inactive are the calls of the source. Unless noted, the rule behind the calls is not given here.
# Experiments:
# [1] = test system: Wnt5a (protein binding on small-molecule microarray); assay: small molecules binding Wnt5a protein – biophysical, small-molecule microarray, 635/667 nm fluorescence, primary screen (AID 1142); settings: 635 nm fluorescence, higher = more signal;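 note: fluorescence read at 667 nm with signal to noise per printed feature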
# [2] = ATP-based viability of Huh7 replicon cells – cell-based, CellTiter-Glo luminescence, basal, 48 h, cytotoxicity control for HCV replication inhibitor project, primary screen (AID 1143); settings: higher = more signal, called active from +8 up or from −8 down;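 note: Huh7 hepatoma cells carrying a hepatitis C replication reporter with no stimulus; test concentration not given here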
# [3] = Pseudomonas biofilm growth suppression – PAO1 strain, BacTiter-Glo luminescence, LB-PBS, primary screen (AID 1144); settings: P. aeruginosa PAO1 biofilm, 12 h, higher = more signal
# [4] = basal CRE-LacZ reporter activity in PC12 – cell-based, unstimulated, primary screen (AID 1145); settings: no forskolin, luminescence, 4.5 h, higher = more signal, called active from +8 up or from −8 down
# [5] = forskolin-driven CRE-LacZ activity in PC12 – cell-based, CRE-LacZ reporter, forskolin-stimulated, primary screen (AID 1146); settings: luminescence, 4.5 h, higher = more signal, called active from +8 up or from −8 down;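 note: PC12 cells with 6xCRE LacZ reporter stimulated by forskolin 10 µM; beta-galactosidase reporter signal reflecting CREB driven transcription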
# [6] = target: Streptavidin (Streptomyces avidinii) (UniProt P22629); assay: compounds binding control protein streptavidin – biophysical, small-molecule microarray, 635/667 nm fluorescence, artefact control for SMM compound annotation, primary screen (AID 1147); settings: higher = more signal;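 note: signal reflects streptavidin binding to arrayed compounds as a control protein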
# Streptavidin (Streptomyces avidinii), sequence (P22629 whole entry, looked up): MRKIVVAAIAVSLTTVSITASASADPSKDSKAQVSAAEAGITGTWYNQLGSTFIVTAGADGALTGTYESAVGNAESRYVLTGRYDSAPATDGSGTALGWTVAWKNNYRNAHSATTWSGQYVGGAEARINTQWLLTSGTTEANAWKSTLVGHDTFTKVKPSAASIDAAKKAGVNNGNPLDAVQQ
# [7] = probe aInhba binding on compound microarray – biochemical, small-molecule microarray, 635/667 nm fluorescence, primary screen (AID 1148); settings: higher = more signal;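 note: score merges 667nm spot fluorescence with signal-to-noise for antibody binding to printed compounds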
# Torsin-1A (Homo sapiens) [8] = target: Torsin-1A (Homo sapiens) (UniProt O14656); assay: TOR1A wild-type binding on microarray – cell lysate, small-molecule microarray, lysate, 635/667 nm, primary screen (AID 1149); settings: COS7 hTOR1A-WT lysate, 635 nm fluorescence, higher = more signal
# Torsin-1A (Homo sapiens), sequence (O14656 whole entry, looked up): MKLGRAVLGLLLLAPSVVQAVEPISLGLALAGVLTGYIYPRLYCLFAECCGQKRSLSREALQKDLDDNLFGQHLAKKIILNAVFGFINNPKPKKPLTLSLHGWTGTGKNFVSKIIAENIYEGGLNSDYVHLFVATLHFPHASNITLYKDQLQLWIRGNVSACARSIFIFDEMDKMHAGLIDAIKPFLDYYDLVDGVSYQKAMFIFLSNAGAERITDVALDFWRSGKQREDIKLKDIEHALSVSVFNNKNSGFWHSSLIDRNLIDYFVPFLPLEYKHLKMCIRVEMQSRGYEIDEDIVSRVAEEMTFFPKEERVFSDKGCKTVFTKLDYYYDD
# Torsin-1A (Homo sapiens) [9] = target: Torsin-1A (Homo sapiens) (UniProt O14656); assay: torsin A mutant lysate binding on microarrays – cell lysate, small-molecule microarray, COS7 lysate, 635/667 nm fluorescence, primary screen (AID 1150); settings: COS7 hTOR1A mutant lysate, 635 nm fluorescence, higher = more signal;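 note: score pools 667 nm emission and signal to noise measuring lysate protein binding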
# [10] = test system: Sonic hedgehog protein (Shh); assay: Sonic hedgehog microarray binding compounds – biochemical, small-molecule microarray, 635/667 nm fluorescence, primary screen (AID 1151); settings: 635 nm fluorescence, higher = more signal;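 note: Shh protein binding to compounds spotted on small-molecule microarray slides; score combines spot fluorescence intensity with signal-to-noise across triplicate slides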
# [11] = optical density shifts of acrAB sulA E. coli – strain DRC41, OD650, 48 h, E. coli filamentation inducer project, primary screen (AID 1152); settings: higher = more signal, called active from +8 up or from −8 down;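 note: E. coli MC1000 strain DRC41 lacking acrAB efflux pump and sulA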
# [12] = probe aLefty1 binding on compound microarray – biochemical, small-molecule microarray, 635/667 nm fluorescence, primary screen (AID 1153); settings: higher = more signal;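 note: score merges spot fluorescence with signal-to-noise ratio from the scanned slide images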
# [13] = plasmodial surface anion channel blockers, osmotic lysis – cell-based, P. falciparum Indochina, OD700, 1 h, primary screen (AID 1154); settings: P. falciparum Indochina infected RBC osmotic lysis, higher = more signal, called active from +8 up or from −8 down
# [14] = plasmodial surface anion channel blockers, osmotic lysis – cell-based, P. falciparum Indochina, OD700, 2 h, primary screen (AID 1155);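 note: lysis reports solute entry through the parasite surface anion channel PSAC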; settings: P. falciparum Indochina infected erythrocytes, higher = more signal, called active from +8 up or from −8 down
# [15] = changes in parasitized red cell lysis, either direction – P. falciparum Indochina, OD700, 3 h, PSAC antagonist project, primary screen (AID 1156); settings: P. falciparum-infected erythrocytes, osmotic lysis, higher = more signal, called active from +8 up or from −8 down
# [16] = plasmodial surface anion channel blockers, osmotic lysis – cell-based, P. falciparum Indochina, OD700, 18 h, primary screen (AID 1157); settings: P. falciparum Indochina infected erythrocytes, osmotic lysis OD700, 18 h; higher = more signal, called active from +8 up or from −8 down
# [17] = S6 kinase pathway phospho-S6 level changes – cell-based, A549, cytoblot, luminescence, serum-stimulated, primary screen (AID 1158); settings: 5 h, higher = more signal;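 note: serum-stimulated A549 lung adenocarcinoma cells; signal is phosphorylated S6 detected by cytoblot immunostaining with HRP secondary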
# [18] = target: NADPH oxidase 2 (Homo sapiens) (UniProt P04839); assay: compounds shifting NOX2 Amplex Red fluorescence – cell-based, HEK293-NOX2, PMA-stimulated, NOX inhibitor project, primary screen (AID 1159); settings: 45 min, higher = more signal, called active from +8 up or from −8 down; note: test concentration not given here
# NADPH oxidase 2 (Homo sapiens), sequence (P04839 whole entry, looked up): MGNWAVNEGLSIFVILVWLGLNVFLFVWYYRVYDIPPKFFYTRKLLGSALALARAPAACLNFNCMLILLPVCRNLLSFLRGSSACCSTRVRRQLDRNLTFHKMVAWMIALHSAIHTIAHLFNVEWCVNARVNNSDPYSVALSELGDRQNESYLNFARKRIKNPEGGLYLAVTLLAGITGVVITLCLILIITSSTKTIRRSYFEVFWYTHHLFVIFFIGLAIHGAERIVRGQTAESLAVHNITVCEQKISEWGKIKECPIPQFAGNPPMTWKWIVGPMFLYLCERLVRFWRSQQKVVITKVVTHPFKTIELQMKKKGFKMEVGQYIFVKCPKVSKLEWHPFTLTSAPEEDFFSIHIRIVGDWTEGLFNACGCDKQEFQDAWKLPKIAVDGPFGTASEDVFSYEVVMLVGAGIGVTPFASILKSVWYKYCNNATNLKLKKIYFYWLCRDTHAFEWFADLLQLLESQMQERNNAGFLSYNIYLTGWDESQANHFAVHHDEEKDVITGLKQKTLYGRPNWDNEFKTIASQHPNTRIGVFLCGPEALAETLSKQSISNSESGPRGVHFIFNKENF
# [19] = target: NADPH oxidase 4 (Homo sapiens) (UniProt Q9NPH5); assay: compounds shifting NOX4 Amplex Red fluorescence – cell-based, HEK293-NOX4, tetracycline-induced, NOX inhibitor project, primary screen (AID 1160); settings: HEK293-NOX4, Amplex Red H2O2 fluorescence, 45 min; higher = more signal, called active from +8 up or from −8 down
# NADPH oxidase 4 (Homo sapiens), sequence (Q9NPH5 whole entry, looked up): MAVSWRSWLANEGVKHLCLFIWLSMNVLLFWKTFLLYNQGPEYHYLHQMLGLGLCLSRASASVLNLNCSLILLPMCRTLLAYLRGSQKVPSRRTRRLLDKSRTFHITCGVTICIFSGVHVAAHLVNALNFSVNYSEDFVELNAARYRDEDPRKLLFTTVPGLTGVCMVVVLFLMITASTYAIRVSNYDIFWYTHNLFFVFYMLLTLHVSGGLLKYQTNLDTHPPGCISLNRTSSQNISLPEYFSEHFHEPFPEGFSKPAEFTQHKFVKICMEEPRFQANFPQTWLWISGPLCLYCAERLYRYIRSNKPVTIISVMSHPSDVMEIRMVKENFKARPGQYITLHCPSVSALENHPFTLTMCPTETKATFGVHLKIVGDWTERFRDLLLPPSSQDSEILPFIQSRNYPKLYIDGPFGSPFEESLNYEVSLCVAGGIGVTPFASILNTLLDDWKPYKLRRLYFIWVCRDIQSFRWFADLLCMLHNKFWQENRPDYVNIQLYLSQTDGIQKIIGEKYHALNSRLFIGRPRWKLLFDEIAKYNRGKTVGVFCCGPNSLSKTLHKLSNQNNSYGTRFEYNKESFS
# [20] = target: NADPH oxidase 5 (Homo sapiens) (UniProt Q96PH1); assay: compounds shifting NOX5 Amplex Red fluorescence – cell-based, HEK293-NOX5, NOX inhibitor project, primary screen (AID 1161); settings: HEK293-NOX5, ionomycin, 45 min, higher = more signal
# NADPH oxidase 5 (Homo sapiens), sequence (Q96PH1 whole entry, looked up): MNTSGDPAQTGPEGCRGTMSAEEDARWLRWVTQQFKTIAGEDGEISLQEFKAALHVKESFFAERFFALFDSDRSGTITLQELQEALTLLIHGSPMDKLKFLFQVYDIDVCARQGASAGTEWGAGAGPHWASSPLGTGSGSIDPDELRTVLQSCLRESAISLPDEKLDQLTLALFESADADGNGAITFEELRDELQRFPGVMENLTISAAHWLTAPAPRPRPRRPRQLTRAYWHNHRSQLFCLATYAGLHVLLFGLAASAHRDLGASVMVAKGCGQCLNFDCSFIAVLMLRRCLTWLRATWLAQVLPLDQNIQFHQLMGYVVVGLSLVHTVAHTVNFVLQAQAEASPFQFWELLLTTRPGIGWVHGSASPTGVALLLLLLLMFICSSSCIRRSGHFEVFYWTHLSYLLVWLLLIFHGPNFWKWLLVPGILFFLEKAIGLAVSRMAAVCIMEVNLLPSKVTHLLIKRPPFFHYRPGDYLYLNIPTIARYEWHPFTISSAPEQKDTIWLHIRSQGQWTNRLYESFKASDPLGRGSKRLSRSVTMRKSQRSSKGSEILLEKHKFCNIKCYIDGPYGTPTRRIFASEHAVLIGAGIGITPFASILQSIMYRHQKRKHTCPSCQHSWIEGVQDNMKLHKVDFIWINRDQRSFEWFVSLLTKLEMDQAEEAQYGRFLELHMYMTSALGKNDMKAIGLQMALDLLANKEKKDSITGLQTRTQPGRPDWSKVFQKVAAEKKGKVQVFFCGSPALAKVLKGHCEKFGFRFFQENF
Structure (SMILES),composite z-score [1],z-score [2],z-score [3],z-score [4],z-score [5],composite z-score [6],composite z-score [7],composite z-score (Torsin-1A (Homo sapiens) [8]),composite z-score (Torsin-1A (Homo sapiens) [9]),composite z-score [10],z-score [11],composite z-score [12],z-score [13],z-score [14],z-score [15],z-score [16],z-score [17],z-score [18],z-score [19],z-score [20]
C=CC[C@]1(C(=O)N(C)C)COC(c2ccc(OCCCO)cc2)=N1,1.07,-1.88 (inactive),-1.15 (inactive),2.5 (inactive),-1.45 (inactive),2.12,0.3,0.577,1.85,-0.174,-2.4 (inactive),0.0087,8.04 (active),0.627 (inactive),2.32 (inactive),0.0256 (inactive),0.116,-0.898 (inactive),-0.581 (inactive),-2.06
COCCOC(=O)N1C(=O)[C@@]2(c3cc(C#CCC(C(=O)OC)C(=O)OC)ccc31)[C@H](C(=O)N1CCc3cc(OC)c(OC)cc3C1)[C@H]1C(=O)O[C@H](c3ccccc3)[C@H](c3ccccc3)N1[C@@H]2c1ccc(O)cc1,0.44,-0.607 (inactive),0.0314 (inactive),0.0653 (inactive),-0.572 (inactive),0.286,0.134,1.32,0.864,1.9,-0.0961 (inactive),0.191,0.577 (inactive),0.524 (inactive),-0.5 (inactive),0.0513 (inactive),-0.111,1.91 (inactive),0.862 (inactive),0.912
Cc1ccc(F)cc1S(=O)(=O)N[C@@H]1CCN(Cc2ccc3c(c2)OCO3)C1,-0.212,-1.51 (inactive),-0.455 (inactive),1.22 (inactive),-0.714 (inactive),-0.194,-0.128,0.241,0.0733,-0.0547,-3.25 (inactive),-0.0984,1.36 (inactive),0.491 (inactive),0.076 (inactive),0.329 (inactive),-0.0688,-0.438 (inactive),-0.228 (inactive),-0.687
O=C1N(Cc2ccccc2)c2ccccc2[C@H]2OC(c3ccc(OCCCO)cc3)=N[C@@]12Cc1ccccc1,0.806,-4.93 (inactive),-0.0376 (inactive),0.708 (inactive),-1.07 (inactive),0.0454,0.147,-0.0599,0.242,1.64,-0.456 (inactive),0.31,28.7 (active),25.3 (active),3.25 (inactive),2.26 (inactive),0.381,-1.32 (inactive),-0.641 (inactive),-1.68
CCOC(=O)C[C@H]1[C@H](OC(=O)c2ccc(-c3ccccc3)cc2)[C@@H](NC(=O)c2ccc3ccccc3c2)c2cc(OCCCO)ccc2N1C(=O)c1ccccc1,0.247,-0.433 (inactive),0.0625 (inactive),0.544 (inactive),1.09 (inactive),0.114,0.0497,0.742,0.988,0.27,-0.966 (inactive),0.0691,0.398 (inactive),0.134 (inactive),-0.337 (inactive),0.407 (inactive),0.263,-2.38 (inactive),-1.62 (inactive),-0.532
CC(c1ccccc1)C(O)C1C=CC2C(=O)N(c3ccccc3)C(=O)C2N1Nc1ccc(C#N)cc1 (stereo not given),0.644,-0.661 (inactive),-1.26 (inactive),-0.136 (inactive),0.721 (inactive),0.17,0.179,0.618,0.739,1.18,1.16 (inactive),0.379,14 (active),1.58 (inactive),0.832 (inactive),0.264 (inactive),1.38,-1.9 (inactive),-4.04 (inactive),-2.65
NC(=O)NCC#Cc1ccc2c(c1)[C@]1(C(=O)N2)[C@H](C(=O)Nc2nc3ccccc3s2)[C@H]2C(=O)O[C@H](c3ccccc3)[C@H](c3ccccc3)N2[C@@H]1c1ccc(OCCO)cc1,0.262,0.378 (inactive),-1.02 (inactive),0.182 (inactive),-0.199 (inactive),1.11,0.264,-0.657,-0.628,0.287,0.197 (inactive),0.309,1.93 (inactive),1.1 (inactive),-0.166 (inactive),0.737 (inactive),0.169,0.681 (inactive),0.611 (inactive),0.715
COCC(=C=CC[C@@H](O)c1cccc(OCCO)c1)C[C@@H](O)COCc1ccccc1,0.515,-0.825 (inactive),0.125 (inactive),5.99 (inactive),-0.352 (inactive),0.709,0.825,1.58,2.28,0.436,1.63 (inactive),1.24,8.33 (active),-1.22 (inactive),1.08 (inactive),-2.47 (inactive),1.31,-0.0404 (inactive),-0.268 (inactive),-1.62

# From PubChem BioAssay
